Test results published in PubChem BioAssay AID2314 (National Center for Advancing Translational Sciences (NCATS), 2010).
Screen size: about 300,000 compounds; about 37,000 (12%) were called active. No stated cut-off is given here; in the data, active means max response mostly above about 13% (no sharp cut-off); inactive means mostly below about 14%. Many of the other results were omitted from the sample, so actives are more common in it than they were.

Assay: Cycloheximide Counterscreen for Small Molecule Inhibitors of Shiga Toxin; further: read at 38.3 µM for the half of the compounds with a filed dose; 0% is about no effect
Conditions: cell reporter, cycloheximide protein synthesis inhibition counterscreen; hits give high values
With `CC(=O)N1C(C)c2ccccc2C(C)(C)CC12CCCCC2` (stereo unspecified) the max response was -1.42% (inactive).
With `COc1ccc(Cl)cc1NC(=O)CN(C)C(=O)CCCc1c[nH]c2ccccc12` the max response was -3.1% (inactive).
In the case of `Cc1ccc(OS(=O)(=O)c2ccc(-c3csc(C)n3)s2)c(C)c1`, the max response was 1.06% (inactive).
In the case of `CC(=O)Cn1cnc2c(cnn2-c2ccccc2)c1=O`, the max response was 20.7% (active).
For `COc1ccccc1N(CC(=O)Nc1ccccc1C(=O)N1CCCC1)S(C)(=O)=O`, the max response was -4.06% (inactive).
For `CCC1(CC)C(=O)C2=C3C1[C@H](C(=O)OC)C=C(C(=O)OC)C[C@H]3[C@H]1C(=O)N(Cc3ccccc3)C(=O)[C@H]1[C@H]2C` (stereo partly specified), the max response was -3.02% (inactive).
For `COc1ccc(CCNC(=O)c2cnc(Cl)c(Cl)c2)cc1`, the max response was 6.51% (inactive).
With `COc1ccc(C(=O)Nc2ccccc2C(=O)N/N=C/c2ccc(O)c(OC)c2)cc1` the max response was -7.9% (inactive).
With `Cc1cc(S(=O)(=O)NC2CCCCC2)ccc1OCC(=O)NCc1cccnc1` the max response was -2.89% (inactive).
For `COc1ccc(C(=O)C2CCCN(C(=O)c3cc(C)on3)C2)cc1F` (stereo unspecified), the max response was 1.02% (inactive).
In the case of `CC(C)c1ccc(NC(=O)Cn2ncc3ccccc32)cc1`, the max response was 29% (active).
In the case of `Cc1ccc(C(=O)NCCN2CCOCC2)cc1C`, the max response was 0.531% (inactive).
With `O=C(Nc1ccc(C(=O)O)c(O)c1)c1ccccc1` the max response was -3.21% (inactive).
For `CCC(=O)Nc1ccc(-c2ccc(N3CCCCC3)nn2)cc1`, the max response was 42.9% (active).
With `Cc1nn(Cc2ccc(Cl)cc2)c(Cl)c1/C=N/NC(=O)c1cccnc1` the max response was -2.03% (inactive).
In the case of `C#CCNC(=O)C1=C[C@@H](c2ccccc2)[C@H](CCCO)[C@@H](OCC)O1`, the max response was 0.207% (inactive).
For `COc1cccc(-c2cc(=O)c3cc(NC(=O)c4ccc(C)cc4)ccc3[nH]2)c1`, the max response was -0.33% (inactive).
In the case of `CC(C)N(C(=O)Cn1cc(S(=O)(=O)CC(=O)N2CCOCC2)c2ccccc21)C(C)C`, the max response was 2.9% (inactive).
For `O=C(COc1ccc2c3c(c(=O)oc2c1)CCCC3)NCC(O)c1ccccc1` (stereo unspecified), the max response was -1.36% (inactive).
In the case of `CNC(=O)c1nnc(Cc2ccc(Cl)cc2)o1`, the max response was 11.5% (inactive).
In the case of `COc1ccccc1C(=O)NC(=S)Nc1ccccc1N1CCCCC1`, the max response was 18.9% (active).
With `CN(Cc1ccco1)S(=O)(=O)c1nnc(NC(=O)c2ccccc2)s1` the max response was 26% (inactive).
With `CC(=O)Nc1ccc(S(=O)(=O)N2CCC(C(=O)NC3CC3)CC2)cc1` the max response was -6.68% (inactive).
In the case of `COc1ccccc1CNS(=O)(=O)c1ccc(C)cc1`, the max response was 7.14% (inactive).
In the case of `O=C(Nc1cccn(Cc2ccccc2Cl)c1=O)NC1CCCCC1`, the max response was 10.8% (active).
In the case of `CCOC(=O)Cc1csc(SCc2cc(=O)oc3cc(O)ccc23)n1`, the max response was -1.72% (inactive).
In the case of `COc1ccc(NS(=O)(=O)c2cc(C(=O)Nc3ccccc3C(=O)O)ccc2C)cc1`, the max response was 1.17% (inactive).
With `O=C(Cn1cnc2c(cnn2-c2ccccc2)c1=O)NCc1ccccc1` the max response was 20.7% (active).
With `CCCCNC(=O)CN1C(=O)NC(Cc2ccccc2)(Cc2ccccc2)C1=O` the max response was -4.58% (inactive).
With `O=C(Nc1cccc(Cl)c1)Nc1ccccc1NS(=O)(=O)c1cccs1` the max response was 11% (active).
With `Cn1cnc2c1c(=O)n(Cc1ccccc1C#N)c(=O)n2C` the max response was 7.66% (inactive).
For `CCc1ccc(Oc2coc3cc(OC(=O)c4cc5ccccc5oc4=O)ccc3c2=O)cc1`, the max response was 12% (inactive).
For `COc1cccc(Nc2nnc(SCC(=O)N3CC(C)OC(C)C3)s2)c1` (stereo unspecified), the max response was 6% (inactive).
In the case of `Cc1cc(C)c2nc(NC(=O)c3ccc4c(c3)OCO4)sc2c1`, the max response was -3.86% (inactive).
For `COc1cccc(CNC(=O)c2n[nH]c3ccccc23)c1`, the max response was 27.4% (inactive).
With `NS(=O)(=O)c1ccc(CNC(=O)c2ccc(Cl)cc2[N+](=O)[O-])cc1` the max response was -0.486% (inactive).
With `O=c1[nH]c2ccccc2n2c(-c3ccccc3)nnc12` the max response was -2.01% (inactive).
In the case of `CN(C)S(=O)(=O)c1ccc(N/C=C(\[N+](=O)[O-])S(=O)(=O)c2ccccc2)cc1`, the max response was -2.27% (inactive).
With `CCOc1ccc(C(C)=O)cc1COC(=O)c1cnc(Cl)c(Cl)c1` the max response was -0.208% (inactive).
For `Cc1cc(C)nc(SC2CCCCC2NS(=O)(=O)c2ccc(Cl)cc2)n1` (stereo unspecified), the max response was -1.57% (inactive).
In the case of `COCCNC(=O)CSc1nc2sccc2c(=O)n1-c1ccccc1`, the max response was -7.71% (inactive).
For `COc1ccc(NC(=O)c2cc([N+](=O)[O-])ccc2NC(=O)CNC2CCCCC2C)c(OC)c1` (stereo unspecified), the max response was -4.84% (inactive).
With `CCn1cc(C(=O)N2CC=C(c3ccccc3)CC2)c(=O)c2ccc(C)nc21` the max response was 7.37% (inactive).
With `CC(=O)n1cc([C@H]2C=C(C(=O)N3CCOCC3)O[C@@H](OCc3ccc(CO)cc3)C2)c2ccccc21` the max response was -0.396% (inactive).
With `COc1cc(CNC2CCCCC2)c(Br)cc1OC1CCCC1` the max response was -7.03% (inactive).
With `CC(C)(O)C#Cc1ccc(CN2CCC(CO)(CCc3ccccc3)CC2)cc1` the max response was -2.91% (inactive).
For `O=c1oc(-c2ccco2)nc2sc3c(c12)CCCCC3`, the max response was 15% (active).
With `Cc1ccc(NC(=O)c2csc3c2CCCC3)cc1` the max response was 46.6% (active).
In the case of `COc1ccc(C2CC(c3cccs3)=NN2C(=O)CCC(=O)O)cc1OC` (stereo unspecified), the max response was -0.943% (inactive).
With `O=C(Nc1ccc(-c2ccc3nncn3n2)cc1)C1CCCCC1` the max response was 16% (active).
With `CCn1c(C(O)c2cc(OC)ccc2OC)nc2ccccc21` (stereo unspecified) the max response was 5.8% (inactive).
With `O=S(=O)(NC1CCCC1)c1ccc(-n2cnnn2)cc1` the max response was -3.31% (inactive).
With `Cc1c(CC(=O)NCC(=O)NCC(=O)O)c(=O)oc2cc3oc4c(c3cc12)CCCC4` the max response was -2.59% (inactive).
With `Cc1nn2c(=O)cc(COC(=O)c3ccc(NC(=O)C(C)(C)C)cc3)nc2s1` the max response was -6.18% (inactive).
In the case of `COc1ccc(C(=O)O/N=C(\N)c2ccccn2)cc1[N+](=O)[O-]`, the max response was 59.4% (active).
For `CC(C)(C)c1ccc(/C=C/C(=O)NC2CCS(=O)(=O)C2)cc1` (stereo unspecified), the max response was 5.09% (inactive).
For `Cn1cc(CCC(=O)N2CCCC(C(=O)c3ccc(C(C)(C)C)cc3)C2)cn1` (stereo unspecified), the max response was 7.09% (inactive).
With `COc1cc2c(cc1OC)/C(=C/C(=O)c1ccc(NC(C)=O)cc1)NCC2` the max response was -5.05% (inactive).
In the case of `O=C(c1cccs1)N1CCC(c2nc3ccccc3s2)CC1`, the max response was -1.42% (inactive).
In the case of `CC(=O)Nc1ccc(S(=O)(=O)N2N=NC3C2C2CC4C3(CN(C(=O)OC(C)(C)C)S4(=O)=O)O2)cc1` (stereo unspecified), the max response was 3.73% (inactive).
With `CC(C)C(=O)Nc1c(C(=O)c2ccc(F)cc2)oc2ccccc12` the max response was -1.75% (inactive).
